Six1-Eya2 inh = blocks human Six1 binding to Eya2. activity change, % (test concentration not listed). AlphaScreen GST-Six1/His-Eya2 binding, biochemical; stronger effect = lower value. 360,000 tested, 0.56% active. Q15475+O00167
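AlphaScreen with GST-Six1 and His-Eya2 (5X mix: 250 nM and 500 nM), glutathione donor and nickel acceptor beads; buffer 50 mM Tris pH 8.0, 300 mM NaCl, 1 mM TCEP; 1 h at 37 C in the dark.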
PKM2 activator = activators of human pyruvate kinase M2 | 260,000 tested, 0.34% active | P14618 | AID 1631 | Potency, µM (titrated, usually from 57.5 µM), for the others: at the top dose activation, usual class: activators | purified PKM2, Kinase-Glo ATP luminescence, activation; response scale: 0% is enzyme alone, no compound; active = well fitted activation curve with a large enough effect; inconclusive = small, poorly fitted or top-dose-only effect; inactive = no such curve, though single readings can be large or run the other way; also: potency is read from the fitted curve at half-maximal effect; nearly all actives have a fitted effect of over 55% in size
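Kinase-Glo luminescence reports ATP generated from ADP (0.1 mM) and PEP (0.5 mM) by purified hPK-M2 after 1 h at room temperature, pH 7.2 imidazole buffer; intermediate enzyme activity allows detecting inhibitors and activators.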
CtBP-E1A inh = CtBP/E1A binding inhibition; AID 651724; 340,000 tested, 0.49% active; activity change, % (test concentration not listed); AlphaScreen GST-E1A/His-CtBP binding, 1536-well; stronger effect = lower value
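Homogeneous bead-based format: GST-tagged E1A captured on glutathione donor beads, His-tagged CtBP on nickel acceptor beads; compounds precede bead addition by 2 h at 37 °C.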
MBNL1 CUG block = MBNL1-poly(CUG) RNA binding inhibition; 280,000 tested, 0.036% active; TR-FRET MBNL1-His/biotin-(CUG)12 binding, 665/545 ratio; Q9NR56; Potency, µM (top dose mostly 57.5 µM), for the others: top-dose activity change, negative = inhibition, usual class: inhibitors; active = well fitted inhibition curve with a large enough effect in the signal ratio, with a control signal flat, not every such curve was filed as active; inconclusive = small, poorly fitted or top-dose-only effect, or effect the other way, or a change in a side signal; inactive = no such curve, though single readings can be large or run the other way; the % refers to the signal ratio; also: potency is read from the fitted curve at half-maximal effect
Target sequence (Q9NR56 whole entry, looked up): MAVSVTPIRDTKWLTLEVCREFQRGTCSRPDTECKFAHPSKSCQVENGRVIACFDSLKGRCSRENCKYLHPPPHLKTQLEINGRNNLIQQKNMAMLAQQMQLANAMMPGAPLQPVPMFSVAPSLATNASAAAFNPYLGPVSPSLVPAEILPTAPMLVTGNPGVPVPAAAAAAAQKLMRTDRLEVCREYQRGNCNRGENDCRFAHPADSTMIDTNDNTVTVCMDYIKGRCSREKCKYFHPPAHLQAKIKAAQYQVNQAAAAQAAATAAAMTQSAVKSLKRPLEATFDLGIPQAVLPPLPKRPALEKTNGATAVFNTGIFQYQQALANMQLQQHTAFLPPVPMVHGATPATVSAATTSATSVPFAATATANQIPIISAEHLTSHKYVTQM
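Compounds (final 92 nM to 58 uM) are added to His-tagged MBNL1 and biotin-(CUG)12, then terbium anti-His antibody and streptavidin-XL665 (5 nM final). After 60 min at room temperature, the 665/545 nm ratio is read.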
* = called active by the depositor; ? = inconclusive; . = no result shown; [ ] = another dose, or the depositor's remark. Rows were chosen to be rich in hits. Some 0.93% of all compounds tested hit in one or more screens of this group. Rule as the data show it, unless noted: active = activity change below about -65%; inconclusive = mostly about -30% to -63%; inactive = weaker than that. % is scaled to controls: 0 for no effect and ±100 for the full control effect.

SMILES	Six1-Eya2 inh	PKM2 activator	CtBP-E1A inh	MBNL1 CUG block
O=C(O)c1cccc(S(=O)(=O)Nc2ccc(-c3ccccc3)cc2)c1	-1	.	0	.
Cn1c(=O)c2cc(S(=O)(=O)NC(C(=O)Nc3cccc(F)c3)c3ccccc3)ccc2n(C)c1=O (configuration not stated)	-7	0%	5	0%
COC(=O)c1c(N2C(=O)CC(Sc3ccccc3C(=O)O)C2=O)sc2c1CCCC2 (configuration not stated)	-7	7.9µM*	-6	4%
CNc1nc(NCc2ccc(N(C)C)cc2)c2sccc2n1	-67*	.	?	.
OC[C@@H]1CN(Cc2ccccc2)C[C@H](n2cnc3c(NCc4ccncc4)ncnc32)O1	0	.	4	.
C[C@@H]1CN([C@H](C)CO)C(=O)CCCn2nncc2CO[C@@H]1CN(C)C(=O)NC1CCCCC1	5	.	2	.
CC(N)c1csc(Nc2ncccn2)n1 (configuration not stated)	-84*	.	-88*	.
CCn1c(SCc2nc3ccccc3c(=O)[nH]2)nc2ccccc2c1=O	-17	-3%	-13	4%
CC(=O)Oc1ccc2c(c1)Oc1cc(OC(C)=O)ccc1C21OC(=O)c2ccccc21	-82*	-14%	-28	?
COc1cc(/C=N/NC(=O)c2sc(N)c(C#N)c2C)ccc1O	-71*	-3%	-83*	5%
Nc1ccc2ccccc2c1N=Nc1ccccc1	-76*	.	-77*	.
O=[N+]([O-])c1ccc(N=Nc2ccc(O)c3ccccc23)cc1	?	.	-70*	.
Cc1occc1-c1nnc(SCC(=O)N2CCOCC2)n1CC(C)C	0	-2%	-3	?
CCC(=O)Nc1cc(-c2nc3ncccc3o2)ccc1Cl	5	-3%	4	2%
Cc1cccc2nc(-c3ccco3)c(Nc3ccccc3)n12	-12	-2%	.	7%
O=C(Nc1cc(C(=O)Nc2ccccc2C(=O)O)cc(C(=O)Nc2ccccc2C(=O)O)c1)c1ccccc1	-69*	4%	?	?
CN(c1ccccc1)S(=O)(=O)c1ccc(C(=O)NCc2ccco2)cc1	-1	.	5	.
COc1ccc(-c2nc(NCCN(C)C)nc3ccsc23)c(C)c1	7	.	15	.
CCCn1c(-c2ccc(F)cc2)nc2c(NCC3CCN(C)CC3)nc(C)nc21	.	0%	.	.
O=C(NC(Sc1ccc(Cl)cc1)C(=O)O)c1ccccc1 (configuration not stated)	7	.	-2	.
Cc1ccc(/C=N/Nc2cn[nH]c(=O)n2)o1	?	2%	-68*	14%
CN(C)c1ccc(Cc2ccc(N(C)C)cc2)cc1	-92*	.	.	.
Cc1cc(C(=O)Nc2nc(-c3ccccn3)cs2)ccc1[N+](=O)[O-]	-71*	9%	-14	49%
COCCOC(=O)c1[nH]c2c(c1C)C(=O)CC(c1ccco1)C2 (configuration not stated)	-17	?	-2	1%
CCCc1nc2ccc(Cl)cn2c1Cc1ccccc1	3	.	-9	.
SMILES	Six1-Eya2 inh	PKM2 activator	CtBP-E1A inh	MBNL1 CUG block
OC1c2c(F)cccc2N=C2CCCCN21 (configuration not stated)	3	.	7	.
C=CCN1c2ccccc2[C@]23C[C@@H](C(=O)OC)N(S(=O)(=O)c4cccs4)C2=NC(C(=O)OC)=C(C(=O)OC)[C@H]13	.	0%[11.5 µM]	.	.
Cc1ccc(S(=O)(=O)N2CCc3nc(-c4ccccc4)c4c(c3C2)CO[C@@H](C)C4)cc1	.	0%[11.5 µM]	.	.
CCc1ccc(OC(=O)/C=C/c2ccco2)cc1	22	0%	7	8%
O=Cc1ccc(OC(=O)c2cccnc2)cc1	-65*	6%	-10	-1%
CCOC(=O)[C@]12CCC=C1N(Cc1ccc(Cl)cc1Cl)C(=O)[C@H](CC(=O)N1CCSCC1)C2	-4	.	-16	.
Cc1ccsc1/C=N/Nc1nc(=O)[nH]nc1C	-83*	-73%	-94*	?
O=c1c(O)c(-c2ccc(O)cc2)oc2cc(O)cc(O)c12	-19	.	-15	.
CN(C)c1ccc(N=Nc2ccccc2Br)cc1	-87*	.	-90*	12%
Cc1cccc(N(C)S(=O)(=O)c2cc3c(cc2C)n(C)c(=O)c(=O)n3C)c1	20	10µM*	0	-1%
